From PubChem BioAssay
Most compounds without a hit are left out; they make up all but 1.7% or so of the library.
Mtb bLac sens: beta-lactam sensitization of Mtb H37Rv; M. tuberculosis H37Rv growth with meropenem, percent inhibition; inhibition, % at 25 µM; 330,000 compounds, 0.27% hits; call rule not given here;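 further: growth measured after seven days incubation then overnight dye step; 0% = bacteria only wells and 100% = bacteria with antibiotic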
RecA splice inh: inhibitors of M. tuberculosis RecA intein splicing; P9WHJ3; inhibition, % (test concentration not listed); cell-free RecA intein splicing, fluorescence; AID 2221; 290,000 compounds, 0.75% hits; in the data active means inhibition above about 30%;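 further: 0% = vehicle wells and 100% = reference inhibitor control wells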
Target sequence (P9WHJ3 whole entry, looked up, canonical isoform): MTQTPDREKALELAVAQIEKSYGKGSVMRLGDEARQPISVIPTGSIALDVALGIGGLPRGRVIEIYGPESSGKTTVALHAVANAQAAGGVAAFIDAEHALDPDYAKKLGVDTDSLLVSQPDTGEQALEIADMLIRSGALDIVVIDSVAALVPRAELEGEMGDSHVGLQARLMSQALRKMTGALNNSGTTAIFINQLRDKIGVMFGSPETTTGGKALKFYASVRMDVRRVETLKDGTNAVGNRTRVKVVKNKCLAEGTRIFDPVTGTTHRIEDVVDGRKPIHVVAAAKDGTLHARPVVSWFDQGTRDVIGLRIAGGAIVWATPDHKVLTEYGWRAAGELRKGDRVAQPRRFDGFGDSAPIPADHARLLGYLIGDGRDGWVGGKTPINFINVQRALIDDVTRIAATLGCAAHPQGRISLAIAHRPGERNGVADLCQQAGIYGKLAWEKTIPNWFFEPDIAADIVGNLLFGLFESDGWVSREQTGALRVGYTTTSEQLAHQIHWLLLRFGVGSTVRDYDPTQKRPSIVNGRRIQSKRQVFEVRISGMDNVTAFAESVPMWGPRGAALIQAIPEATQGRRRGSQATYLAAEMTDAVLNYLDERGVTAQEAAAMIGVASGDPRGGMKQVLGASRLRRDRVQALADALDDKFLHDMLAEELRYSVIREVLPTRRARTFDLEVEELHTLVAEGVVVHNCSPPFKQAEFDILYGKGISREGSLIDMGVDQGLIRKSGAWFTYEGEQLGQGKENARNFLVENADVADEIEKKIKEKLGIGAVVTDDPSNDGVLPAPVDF
Mtb hypoxia inh: inhibitors of hypoxia-regulated fluorescent reporter in Mycobacterium tuberculosis | fluorescence inhibition, % (test concentration not listed) | 300,000 compounds, 0.1% hits | M. tuberculosis hypoxia-regulated fluorescent reporter, fluorescence; in the data active means fluorescence inhibition mostly above about 23%, no sharp cut-off; inactive means mostly below about 17%
CCHFV vOTU inh: blocks the CCHF virus ovarian tumor domain protease. CCHFV vOTU protease, Pep-AMC fluorescence. inhibition, % at 11.5 µM. 370,000 compounds, 0.55% hits. AID 651958; in the data active means inhibition above about 30%; further: 0% = vehicle wells with enzyme and 100% = no enzyme wells
PfHsp40 rescue: rescue of PfHsp40-mediated yeast toxicity. 340,000 compounds, 0.68% hits. AID 504582. growth rescue, % at 12.5 µM. S. cerevisiae expressing PfHsp40, growth rescue, ATP luminescence; in the data active means growth rescue above about 28%, passing the limit was not always enough;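 further: yeast W303a lacking pdr1 and pdr3 grown in galactose medium; growth measured after three days at 30 °C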
* hit, by the source's call; · = not tested or not shown; ! = not confirmed by another sample.

SMILES	Mtb bLac sens	RecA splice inh	Mtb hypoxia inh	CCHFV vOTU inh	PfHsp40 rescue
O=c1c2ccccc2nc(-c2ccccc2)n1-c1ccccc1O	3.3	-1.3	12.6	-7.5	0.1
COc1ccccc1NC(=O)CSc1nc2c(sc3ccccc32)c(=O)n1CCN(C)C	-7.0	35.4*	2.1	-27.1	0.4
Cc1nc(-n2[nH]c3c(c2=O)CCCC3)[nH]c(=O)c1Cc1ccccc1	94.5	-0.6	5.1	6.7	52.2*
CC1CCCCCCCCC(=O)OCCN(C(=O)OC(C)(C)C)C(C)CCCCCCCCC(=O)OCCN(C(=O)OC(C)(C)C)C(C)CCCCCCCCC(=O)OCCN(C(=O)OC(C)(C)C)C(C)CCCCCCCCC(=O)OCCN1C(=O)OC(C)(C)C (stereo unspecified)	·	·	10.9	·	·
O=C(NN=Cc1ccccc1F)NC12CC3CC(CC(C3)C1)C2	·	·	-1.5	·	·
Cc1ccc(S(=O)(=O)c2ccc([N+](=O)[O-])cn2)cc1	100.4	29.1	·	9.9	163.7*
Nc1cc(Cl)nc(NN=Cc2c(O)ccc3ccccc23)n1	·	·	-11.3	·	·
COc1ccc(CCNC(=O)C(=Cc2cccnc2)NC(=O)c2ccccc2)cc1OC	·	·	2.6	·	·
Cc1cc(C)c(NC(=O)COC(=O)c2cccc3c2C(=O)c2ccccc2C3=O)c(C)c1	-0.4	2.9	7.0	4.1	1.3
C(=NNc1nc2ccccc2[nH]1)c1cccc2nccnc12	·	·	0.6	·	·
CCOC(=O)N1CCN(C(=O)C[C@@H]2C[C@@]3(C(=O)OC)CC(C)(C)CC=C3N(Cc3ccccc3)C2=O)CC1	·	·	·	20.4	·
Cc1ccc(S(=O)(=O)N(C)c2c(C)ccc(S(=O)(=O)N3CCN(C)CC3)c2C)cc1	-2.2	-0.4	9.6	0.8	49.5*
Cc1nn(C(=O)CNS(=O)(=O)c2ccccc2)c(C)c1Sc1ccc(Cl)cc1	5.0	32.0*	13.2	7.4	6.8
Cc1c(Cl)cnc(NC(=O)COC(=O)c2cccs2)c1Cl	0.0	·	-12.9	-3.7	-0.3
C#CCOc1c(Cl)cc(C=NO)cc1OC	·	·	0.2	·	·
CN=C(Nc1ccc(Cl)cc1)c1cccc(C(F)(F)F)c1	-11.2	-1.7	2.2	-2.8	1.7
CC1CCCC(C)N1Cc1nc(Cc2ccccc2Cl)no1 (stereo unspecified)	·	·	7.6	·	·
Cc1nc2ccc(Br)cc2c(-c2ccccc2)c1C(=O)O	6.7	-0.4	·	1.7	0.0
N#CCCn1cc(C(=O)Nc2ccccc2Cl)c(-c2ccc(F)cc2)n1	-25.0	2.7	17.5	-2.2	46.9*
COc1cc(C=NO)ccc1OCc1ccc([N+](=O)[O-])cc1	·	·	-11.1	·	·
COc1ccc(Br)cc1C(=O)NCc1cccnc1	0.1	-2.0	13.9	-8.4	34.5*
[O-]C(=C(C(=S)Nc1cccc2ccccc12)[n+]1ccccc1)c1ccc2c(c1)OCCO2	·	·	7.3	·	35.1*
Cc1cccc(C(=O)NN=Cc2ccccn2)c1	·	·	0.1	·	·
COc1ccc(CN(C(=O)CSc2nnc(-c3ccccc3C)o2)c2ccc(F)cc2)cc1	54.4	40.1*	·	11.3	-0.4
CCN(C(=S)NCCOC)c1cccc2ccccc12	10.3	0.6	7.2	-14.2	-0.1
SMILES	Mtb bLac sens	RecA splice inh	Mtb hypoxia inh	CCHFV vOTU inh	PfHsp40 rescue
COC(=O)Nc1ccc(S(=O)(=O)NNC(=O)c2c(O)c3ccccc3[nH]c2=O)cc1	1.5	-1.4	-5.3	-8.7	51.7*
CC1(C)CCC(=O)N(c2ccc(OC(F)(F)F)cc2)C1=O	5.0	-1.7	8.5	3.4	-0.2
CC(C(=O)Nc1ccc2ccccc2c1)C1C[C@]1(C)C(NS(=O)(=O)c1ccc(-c2ccccc2)cc1)c1ccccc1 (stereo partly specified)	·	·	19.5	·	·
Cc1n[nH]c(=S)n1N=Cc1ccc(OCc2ccc(Cl)cc2Cl)cc1	·	·	6.8	·	·
COc1ccc2c(c1)[C@H]1[C@H](CO2)[C@H](c2ccccc2)[C@]2(C)C(=O)Nc3ccc(Cl)cc3C(=O)N12	·	·	·	-8.2	267.6*
COc1ccc(S(=O)(=O)N(CC(=O)N/N=C/c2cccs2)c2cc(C)cc(C)c2)cc1OC	-0.4	7.0	·	-3.0	47.6*
O=[N+]([O-])c1ccc(Oc2cccc(F)c2)c2ccncc12	-4.7	72.5*	·	10.2	-1.4
CC(=O)O[C@@H]1C[C@H]2C(C)(C)C(=O)C=C[C@]2(C)[C@H]2CC[C@@]3(C)[C@H](c4ccoc4)OC(=O)[C@H]4O[C@]43[C@@]21C	80.3	42.3*	·	9.0	1.3
Cc1cc(F)ccc1-c1cc(C(=O)NCc2cc(C(F)(F)F)cc(C(F)(F)F)c2)[nH]n1	·	·	·	0.3	·
O=C(NN=Cc1ccc[nH]1)c1cncc(Br)c1	·	·	12.6	·	·
CC(C)c1[nH]nc2c1C(c1cccnc1)C(C#N)=C(N)O2 (stereo unspecified)	-2.9	42.7*	7.8	-5.6	-0.2
CC(=NNC(=S)N1CCN(c2ccccn2)CC1)c1nccs1	·	·	·	·	108.4*
CCOc1ccc(-n2c(O)c(/C=N/NC(=O)C3COc4ccccc4O3)c3ccccc3c2=O)cc1 (stereo unspecified)	2.9	-1.9	·	2.5	302.7*
CC(CC1CC(COCCC(C)C)OC1=O)=NNC(N)=S (stereo unspecified)	·	·	0.9	·	·
Cc1cccc(N2C(=O)N3C4c5ccccc5OCC4C(c4ccccc4)[C@@]3(C)C2=O)c1 (stereo partly specified)	·	·	-6.4	·	·
Cc1ccc(S(=O)(=O)Nc2c(C)n(C)n(-c3ccccc3)c2=O)cc1C(=O)OC(C)C(=O)c1ccccc1 (stereo unspecified)	·	·	21.3*	7.7	0.8
Cc1ccc(NC(=O)CSc2ccc(-c3ccccn3)nn2)cc1	99.3	-0.2	10.7	-12.7	103.4*
O=C(Nc1cc(S(=O)(=O)N2CCOCC2)ccc1Cl)C(=O)c1c(-c2ccccc2)cc2ccccn12	-9.8	0.6	12.7	2.8	66.4*
Cc1ccc2c(c1)C(=O)N1[C@H]3c4ccccc4OC[C@@H]3[C@H](c3ccccc3)[C@]1(C)C(=O)N2	60.6	·	·	·	128.1*
O=c1c2cc(Br)ccc2nc(-c2ccccc2)n1O	-6.4	-6.4	·	-5.3	128.0*
CC[n+]1c(/C=C2\Sc3ccccc3N2C)ccc2cccc(C)c21	·	5.0	·	20.8	-0.5
CCCCCOc1ccc(C=c2sc3nc(=O)c(-c4ccccc4)nn3c2=O)cc1OC	·	·	0.3	·	·
C[C@]12C(=O)N(c3ccccc3)C(=O)N1[C@H]1c3ccccc3OC[C@@H]1[C@H]2c1ccccc1	39.4	·	·	-8.1	98.0*
c1c[nH]c(CN2CCN(Cc3ncc[nH]3)CC2)n1	·	·	·	17.9	383.8*
Cc1cc(NS(=O)(=O)c2ccc(CC(C)C)cc2)no1	-8.6	2.0	1.8	6.9	39.9*
C=CCn1c(=O)c(C(=O)NCc2ccccc2)c(O)c2ccccc21	10.8	·	7.8	-4.9	128.8*
CN1C(=O)/C(=C\c2ccc(N3CCCCC3)o2)C(=O)NC1=S	80.1	-2.0	·	4.2	-0.2
Cc1cc(C)cc(S(=O)(=O)c2cnc3ccccc3n2)c1	-0.1	31.5*	10.0	-8.4	0.2
